From PubChem BioAssay (Tox21)
Activity calls are given as the source filed them. Where a call stands in place of a potency, no number is given. Calls follow the shape of the dose curve; as a rule, active = well fitted activation curve with a large enough effect in the repeat runs; inconclusive = weak or mixed curves; inactive = flat fitted curve, though single readings scatter. Residues, ends and D or L forms follow the SMILES beside them.

Assay: A CellTox Green Cytotoxicity Assay to monitor cytotoxicity in HepG2 cells - 0 hour (AID 1224882); also: nearly all actives have a fitted effect of over 35% in size
Conditions: CellTox Green fluorescence; series mostly up to 76.8 µM
Excerpt: National Center for Advancing Translational Sciences [NCATS]
NIH Chemical Genomics Center [NCGC]
U.S. Environmental Protection Agency [EPA]
National Institutes of Environmental Health Sciences [NIEHS]
National Toxicology Program [NTP]
Cell-based models are critical for drug discovery. Determining the natural cytotoxic effects resulting from test compounds is an essential research activity. A CellTox Green Cytotoxicity Assay to monitor cytotoxicity in real time of continues cell culture during 40 hours of the compound treatment was used to screen Tox21 10K library compounds in HepG2 cells. CellTox Green Cytotoxicity Assay is a nonlytic, homogeneous, biofluorescent method to measure cytotoxicity in cell culture after experimental manipulation. The assay system uses a proprietary asymmetric cyanine dye that is excluded from viable cells but preferentially stains the dead cell's DNA. […] Viable cells produce no appreciable increases in fluorescence. Therefore, the fluorescence signal produced by the binding interaction with dead cell DNA is proportional to cytotoxicity.
The mixture of HepG2 cell suspension and reagents were dispensed at 600cells/6 ul/well in 1536-well tissue culture treated black solid bottom plates using a Multidrop dispenser. After the assay plates were incubated at a 37 C/5% CO2 incubator for 5 hours, 23 nL of compounds dissolved in DMSO, positive and negative controls was transferred to the assay plate by a pintool work station. The plates were incubated at 37 C for 40 hours. The fluorescence intensity were measured at 0h, 8h, 16h, 24h, 32h and 40h time points using ViewLux plate reader during compound treatment.

Row | Structure (SMILES) | Potency
1 | O=C(O)c1[nH]n(-c2ccc(S(=O)(=O)O)cc2)c(=O)c1N=Nc1ccc(S(=O)(=O)O)cc1 | inactive
2 | CCCNC(=O)NS(=O)(=O)c1ccc(Cl)cc1 | inactive
3 | Cc1ccccc1C(OCCN(C)C)c1ccccc1 (stereo not given) | inactive
4 | O=C(O)c1cc(N=Nc2ccc(S(=O)(=O)Nc3ccccn3)cc2)ccc1O | inactive
5 | CCCCC(CC)COC(=O)/C=C/c1ccc(OC)cc1 (stereo not given) | inactive
6 | NC(=O)c1cnccn1 | inactive
7 | NS(=O)(=O)c1cc(C(=O)O)c(NCc2ccco2)cc1Cl | inactive
8 | NC(=O)NC1NC(=O)NC1=O (stereo not given) | inactive
9 | Oc1ccc(/C=C/c2cc(O)cc(O)c2)cc1 | inactive
10 | CC(C)(Oc1ccc(C2CC2(Cl)Cl)cc1)C(=O)O (stereo not given) | inactive
11 | O=C(O)c1cccnc1 | inactive
12 | NC(N)=O | inactive
13 | O=C1NC(=O)c2ccccc21 | inactive
14 | NNC(=O)c1ccncc1 | inactive
15 | CC(=O)Nc1nnc(S(N)(=O)=O)s1 | inactive
16 | Nc1ccc(S(=O)(=O)c2ccc(N)cc2)cc1 | inactive
17 | CCCC(CCC)C(=O)O | inactive
18 | Cc1cc(=O)[nH]c(=S)[nH]1 | inactive
19 | O=C1CN(/N=C/c2ccc([N+](=O)[O-])o2)C(=O)N1 | inactive
20 | O=S(=O)(O)c1ccc2cc(O)ccc2c1 | inactive

Row | Structure (SMILES) | Potency
21 | O=C(O)CCCCC(=O)O | inactive
22 | O=C(O)/C=C\C(=O)O | inactive
23 | Nc1ccn([C@H]2CC[C@@H](CO)O2)c(=O)n1 | inactive
24 | CNC[C@H](O)c1cccc(O)c1 | inactive
25 | Cn1cc[nH]c1=S | inactive
26 | OC(Cn1cncn1)(Cn1cncn1)c1ccc(F)cc1F | inactive
27 | COc1c2occc2cc2ccc(=O)oc12 | inactive
28 | O=c1ccc2ccccc2o1 | inactive
29 | O=C(O)CCC(=O)O | inactive
30 | COC(=O)[C@H](Cc1ccccc1)NC(=O)[C@@H](N)CC(=O)O (H-Asp-Phe-OMe) | inactive
31 | O=C(O)CCCCCCCC(=O)O | inactive
32 | CC(=O)NS(=O)(=O)c1ccc(N)cc1 | inactive
33 | CCCC(O)C(CC)CO (stereo not given) | inactive
34 | CC(=O)OCC(COC(C)=O)OC(C)=O | inactive
35 | C[C@]12C=CC(=O)C=C1CC[C@@H]1[C@@H]2[C@@H](O)C[C@@]2(C)[C@H]1CC[C@]2(O)C(=O)CO | inactive
36 | Cc1ccc(C)c(OCCCC(C)(C)C(=O)O)c1 | inactive
37 | Cc1ccc(O)cc1 | inactive
38 | c1ccc2[nH]ccc2c1 | inactive
39 | Nc1ccc(O)c(C(=O)O)c1 | inactive
40 | O=C(c1ccccc1)c1ccccc1 | inactive
